Assay outcomes as filed in PubChem.
Most compounds without a hit are left out; they make up all but 3.7% or so of the library.
BRCA1 expr up = BRCA1 expression activation | Potency, µM (top dose mostly 46.1 µM), actives largely listed as activators | actives 1.1% (n = 380,000) | MCF7-BRCA1-FFLuc reporter, luminescence, 48 h; response scale: scaled: vehicle 0%, 10 µM genistein 100% | AID 624202; note: nearly all actives have a fitted effect of over 80% in size
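Cells: MCF7-BRCA1-FFLuc, 2000/well. Exposure: 48 h, 37 °C, 5% CO2. Read: luminescence, 15 min post-substrate. Controls: genistein 10 microM (maximal activation), DMSO (neutral).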
RGS4 inhibitor = blocks human RGS4-accelerated GTP hydrolysis; P49798; Potency, µM (doses to about 114 µM), actives largely listed as inhibitors; actives 0.039% (n = 390,000); Transcreener GDP fluorescence polarization, RGS4-accelerated GTP hydrolysis; note: nearly all actives have a fitted effect of over 75% in size
Target sequence (P49798 whole entry, looked up): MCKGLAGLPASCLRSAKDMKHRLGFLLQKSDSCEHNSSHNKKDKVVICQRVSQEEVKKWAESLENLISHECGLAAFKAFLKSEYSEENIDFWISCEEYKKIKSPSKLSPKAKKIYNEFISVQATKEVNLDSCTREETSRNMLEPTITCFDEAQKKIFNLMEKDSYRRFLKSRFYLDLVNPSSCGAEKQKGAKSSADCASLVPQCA
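MLSMR compounds (23 nl, pin-transferred) preincubated 10 min at room temperature with a 500nM (2x) first reagent, then RGS4 at 900nM (2x) plus Transcreener GDP mix added; fluorescence polarization (620/688 nm) read before and after 90 min at 30 °C.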
B2AR arrestin = agonists driving beta-arrestin recruitment to human beta2-adrenergic receptor | P07550 | beta-arrestin recruitment to beta2AR, cell-based reporter | Potency, µM (highest dose often 46.1 µM), usual class: activators | actives 0.02% (n = 330,000) | AID 492947; note: nearly all actives have a fitted effect of over 65% in size
PTHR1 ag = activates the human parathyroid hormone receptor PTHR1; Q03431; HEK293 GP2 PTHR1 cells, GloSensor cAMP luminescence, 1 h; Potency, µM (top dose mostly 115 µM), most hits filed as activators; actives 0.075% (n = 410,000); AID 743266; note: nearly all actives have a fitted effect of over 55% in size
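HEK-293-derived GP2 cells expressing PTHR1 and a GloSensor cAMP reporter, 3,000/well, plated overnight, given luciferin plus IBMX (each 0.5 mM as added) for 1 h at 37 °C, then compound for 1 h at 37 °C. Luminescence was read after 15 min at room temperature.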
DRD3 antagonist = antagonists of human D3 dopamine receptor; D3R cells, DiscoveRx beta-arrestin luminescence, antagonist mode; hits give low values; max response, negative = inhibition, %; actives 2.5% (n = 360,000); AID 652054; in the data active = max response below about -50%; inconclusive = no clear call, values can overlap the other calls
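Cells expressing the human receptor were seeded at 1500 cells/well, incubated overnight at 37 degrees C in 5% CO2, then exposed to library compounds with dopamine controls for 90 minutes at 37 degrees C before luminescent detection.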
DRD3 agonist = activates the human D3 dopamine receptor. P35462. D3R DiscoveRx beta-arrestin cells, luminescence, 90 min. max activation, %. actives 0.58% (n = 410,000); in the data active = max activation above about 30%
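Agonist-mode cell screen: cells plated at 1500/well and incubated overnight at 37 °C, then exposed to library compounds for 90 min at 37 °C. Detection reagent was added for 30–60 min at room temperature, and luminescence was read.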
Of the large screens only hits and unclear results are named; the others gave an inactive call. Unless noted, calls come from the whole dose curve; as a rule, active = well fitted curve in the direction sought with a large enough effect; inconclusive = small, poorly fitted or top-dose-only effect, or another doubt; inactive = no such curve, though single readings can be large; an effect the other way counts as inactive or inconclusive.

COc1ccc2c(c1)CCC/C2=N/OC(=O)c1ccccc1OC	none
O=c1c2c3c(sc2nc2n1N=C(c1cccs1)CS2)CCCC3	BRCA1 expr up 1.3µM
CCc1ccc(-c2cc(C)no2)cc1S(=O)(=O)NCCN1CCC(C)CC1	none
COc1ccccc1NC(=O)Nc1cc(F)ccc1F	none
COc1ccc(-c2c(Sc3ccccc3)c3cc(-c4ccc(OC)c(F)c4)ccc3n2C)cc1	none (no result: RGS4 inhibitor, B2AR arrestin)
CCCNC(=O)c1cc(-c2ccc(Br)cc2)on1	BRCA1 expr up 1.8µM
CNCc1ccccc1Sc1cc(O)ccc1O	RGS4 inhibitor inconclusive, B2AR arrestin inconclusive, DRD3 antagonist -55.0
Cc1ccc(C)c2sc(NC(=O)c3ccc(S(=O)(=O)N4CCC(C)CC4)cc3)nc12	none (no result: B2AR arrestin, DRD3 antagonist)
COc1ccc(/C=C/CN2CCC(Oc3ccc(C(=O)N4CCCCC4)cc3)CC2)cc1	none
Cc1ccccc1Cn1nnc(C(=O)Nc2ccc3c(c2)OCCO3)c1N	BRCA1 expr up 3.5µM
COc1ccccc1-c1ccc(NC2CCCCC2)nn1	BRCA1 expr up 7.1µM
CCC(C)(C)NC(=O)C(c1ccccn1)N(C(=O)c1csnn1)c1ccc(C)c(C)c1 (stereo not drawn)	PTHR1 ag inconclusive
CC1CCCN(Cc2c(O)ccc3c(=O)c(Oc4ccccc4Cl)c(C(F)(F)F)oc23)C1 (stereo not drawn)	none (no result: BRCA1 expr up, B2AR arrestin, DRD3 antagonist)
CCCN(C)CCCOc1cc2nc(N3CCCN(C)CC3)nc(NC3CCN(C)CC3)c2cc1OC	none (no result: RGS4 inhibitor, B2AR arrestin, PTHR1 ag, DRD3 antagonist, DRD3 agonist)
CCN1CCN(CC(=O)Nc2nc3ccc(OC)cc3s2)CC1	DRD3 antagonist -66
CSc1ccc(CN2CCC2(C)C(=O)NC2CCc3ccccc32)cc1 (stereo not drawn)	DRD3 antagonist -70 (no result: RGS4 inhibitor, B2AR arrestin)
Cc1cccc(/C=C2/Sc3ccc(C(=O)NCCN4CCCC4)cc3NC2=O)c1	none
CCOc1ccc(NC(=O)CCN2CCN(c3ccccc3F)CC2)cc1	DRD3 antagonist inconclusive
Cc1ccc(NC(=O)CSc2ccc(-c3cccnc3)nn2)cc1	none
Cc1cc(N2CCN(c3ccccc3)CC2)nc(-n2nc(C)cc2C)n1	DRD3 antagonist -86.3
c1ccc(CSc2cc3ccccc3[nH]2)cc1	BRCA1 expr up inconclusive (no result: B2AR arrestin)
Cc1cccc(N2CCN(CC(O)COc3ccccc3Cl)CC2)c1 (stereo not drawn)	DRD3 antagonist -75
NCCCC[C@H](N)C(=O)O	none (no result: BRCA1 expr up, RGS4 inhibitor, B2AR arrestin, PTHR1 ag, DRD3 antagonist)
O=C(O)c1ccc(N=Nc2c(O)ccc3ncccc23)cc1	DRD3 antagonist -75.3
COc1ccc(O)c(C(=O)/C=C/c2cc3ccccc3o2)c1	DRD3 antagonist -62
CC1/C(=N/O)C(CN(C)C)C2CC1C2(C)C (stereo not drawn)	DRD3 antagonist -69
Cc1noc(C)c1NC(=O)N(C)C[C@@H]1Oc2ccc(NS(=O)(=O)c3c(C)noc3C)cc2C(=O)N([C@H](C)CO)C[C@H]1C	none
CC(COc1ccccc1)OC(=O)Nc1ccccc1 (stereo not drawn)	none (no result: B2AR arrestin)
CC(C)(C)c1ccc(C(=O)OCCN2CCCCC2)cc1	none
COc1ccc(S(=O)(=O)N2CCOCC2)cc1NC(=O)COc1cccnc1[N+](=O)[O-]	DRD3 antagonist -63
COc1ccc(C2=NOC(CN3C(=O)c4ccccc4S3(=O)=O)C2)cc1 (stereo not drawn)	BRCA1 expr up 2.82µM
